Reference: PubChem BioAssay AID1481 (The Scripps Research Institute Molecular Screening Center, 2009)
“And” between values parts separate entries of the source, which are not always exact repeats. Identical values can stand only once. Hit rate of the full screen: of about 220,000 compounds, about 920 (0.42%) were called active. Shown is part of a subset that was picked to be rich in actives. Values without a mark were called inactive. Cut-off read from the data, not from the text of the source: active = inhibition above about 15%; inactive = the rest.

Each compound was assayed against Transitional endoplasmic reticulum ATPase (Homo sapiens) (UniProt P55072) (assay: inhibitors of human p97 ATPase, primary screen, biochemical (AID 1481;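 note: 0% = DMSO vehicle and 100% = wells lacking enzyme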)). Conditions: recombinant p97 ATPase, Kinase-Glo ATP luminescence, 3 h; at 8 µM; active compounds read high.
Transitional endoplasmic reticulum ATPase (Homo sapiens), sequence (P55072 whole entry, looked up): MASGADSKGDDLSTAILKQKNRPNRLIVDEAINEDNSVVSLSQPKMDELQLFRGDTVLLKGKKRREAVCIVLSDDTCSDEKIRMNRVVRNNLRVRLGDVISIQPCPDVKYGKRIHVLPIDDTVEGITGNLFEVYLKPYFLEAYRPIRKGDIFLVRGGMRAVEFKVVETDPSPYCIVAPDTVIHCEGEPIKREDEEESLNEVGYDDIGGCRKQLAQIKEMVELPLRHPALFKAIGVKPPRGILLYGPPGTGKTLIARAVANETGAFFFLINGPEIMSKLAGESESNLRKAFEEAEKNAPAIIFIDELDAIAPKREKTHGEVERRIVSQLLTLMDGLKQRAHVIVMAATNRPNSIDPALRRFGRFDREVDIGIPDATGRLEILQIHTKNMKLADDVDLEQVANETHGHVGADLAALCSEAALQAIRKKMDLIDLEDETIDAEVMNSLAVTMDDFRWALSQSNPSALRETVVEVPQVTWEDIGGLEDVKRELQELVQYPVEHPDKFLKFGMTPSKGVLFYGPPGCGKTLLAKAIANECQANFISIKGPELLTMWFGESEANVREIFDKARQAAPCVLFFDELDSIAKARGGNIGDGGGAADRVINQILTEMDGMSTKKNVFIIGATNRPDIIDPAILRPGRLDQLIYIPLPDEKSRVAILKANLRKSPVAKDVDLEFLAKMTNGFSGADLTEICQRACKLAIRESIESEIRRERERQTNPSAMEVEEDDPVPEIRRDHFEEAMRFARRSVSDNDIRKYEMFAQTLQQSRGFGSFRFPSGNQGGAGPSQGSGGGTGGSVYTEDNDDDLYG

Going from `C=CCn1c(SCc2csc(C)n2)nc2scc(-c3ccc(C)o3)c2c1=O` to `C=CCNC(=O)CSc1nc2scc(-c3ccco3)c2c(=O)n1CC=C`, the inhibition rises from 3.29% to 6.86%.

Going from `C/C(CCc1ccccc1)=N\NC(=O)c1ccc(CN2CCOCC2)cc1` to `CN1CCN(c2ccc(S(=O)(=O)N3CCOCC3)cc2NC(=O)CCc2ccccc2)CC1`, the inhibition falls from 6.17% to 4%.

First: C=CCc1cccc2cc(C(=O)NC3CCCC3)c(=O)oc12
Second: O=C(Nc1cccc(F)c1)c1coc(=O)c(Br)c1
The inhibition of the first is higher: 1.22% for the first, -1.08% for the second.

Compared with `CC(C)/C=N/NC(=O)c1cc(Br)ccc1O`, `COc1ccc(CC(=O)NCC(=O)N/N=C/c2cc(Br)ccc2OC)cc1` is lower in inhibition: -3.39% for the first, -3.65% for the second.

Going from `CN(C)c1ccc(/C=C/C(=O)c2ccc(C(C)(C)C)cc2)cc1[N+](=O)[O-]` to `Cc1cccc(NC(=O)c2ccc([N+](=O)[O-])o2)c1`, the inhibition falls from 3.04% to 0.75%.

Going from `NS(=O)(=O)c1ccc(NC(=O)COC(=O)c2c3c(nc4ccccc24)/C(=C\c2ccc4c(c2)OCO4)CCC3)cc1` to `O=C(COC(=O)c1c2c(nc3ccccc13)/C(=C\c1cccs1)CCC2)Nc1ccccc1Cl`, the inhibition falls from -1.8% to -4.57%.

Going from `COc1ccnc(Oc2ccccc2)c1-c1ncn[nH]1` to `COc1ccccc1-n1c(-c2cc(-c3ccco3)[nH]n2)n[nH]c1=S`, the inhibition rises from 2.16% to 6.44%.

Going from `C=CCNC(=S)NNC(=O)c1cc(Cl)ccc1OC` to `C#CCN1C(=O)C(O)(CC(=O)c2cc(OC)ccc2OC)c2ccccc21` (centres undefined), the inhibition rises from 2.04% to 4.75%.

Compared with `Cc1cc(C)n2nc(C(=O)NC(C)(C)C)nc2n1`, `CCOC(=O)C(C)n1cnc2sc(C)c(C)c2c1=O` (centres undefined) is higher in inhibition: -8.48% for the first, -1.18% for the second.

First: CC1(C)CC(N2CCN(C(c3ccccc3)c3ccccc3)CC2)=CC(=[N+]2CCCCC2)C1
Second: CCc1nn(CCCN2CCN(c3cccc(Cl)c3)CC2)c(=O)n1CCOc1ccccc1
The inhibition of the first is higher: -4.13% for the first, -5.07% for the second.

Going from `C=CCNCCCCOc1ccccc1` to `CCC1C=C(c2ccccc2)C=CN=C1N(CC)CC` (centres undefined), the inhibition falls from -1.97% to -5.24%.

Compared with `N=c1c2c3c(sc2ncn1N)CCCC3`, `CN1CCC(=NNC(=O)c2ccc(N(Cc3ccc(Cl)cc3)S(C)(=O)=O)cc2)CC1` is lower in inhibition: 5.38% for the first, -1.22% for the second.

Compared with `Fc1ccccc1/C=C1\CCCC2=C1Nc1ncnn1C2c1ccccc1F` (centres undefined), `Cc1nn(-c2ccccc2)c2c1C(c1ccc(F)cc1)C(C#N)=C(N)O2` (centres undefined) is lower in inhibition: 3.82% for the first, -4.19% for the second.

Going from `COc1cc(S(=O)(=O)N2CCOCC2)ccc1NC(=O)COc1ccc(N(C)S(=O)(=O)c2ccc(C)cc2)cc1` to `O=C(CN1CCN(c2ccc(O)cc2)CC1)Nc1cc(S(=O)(=O)N2CCOCC2)ccc1Cl`, the inhibition falls from 10.4% to 6.43%.

First: Cc1c(NC(=O)CN2C(=O)C(=O)N(Cc3ccccc3)C2=O)c(=O)n(-c2ccccc2)n1C
Second: Cc1nn(Cc2ccccc2)c2c1C(c1ccccc1)C(C#N)=C(N)O2 (centres undefined)
The inhibition of the first is lower: 1.04% for the first, 10.6% for the second.

Going from `N#Cc1c(-c2ccc(F)cc2)nc(-c2ccccc2)[nH]c1=O` to `Cc1nc(-c2ccccc2)sc1-c1nnc(C2CC2)o1`, the inhibition falls from 1.67% to -11.7%.

Going from `COc1ccc([N+](=O)[O-])cc1N(CC(O)CN(CC(C)C)CC(C)C)S(=O)(=O)c1ccc(C)cc1` (centres undefined) to `Cc1ccc(C(O)P(=O)(OC(C)C)c2ccc(N(C)C)cc2)cc1` (centres undefined), the inhibition rises from -15% to 0.27%.

Going from `Cn1sc(=O)c2cc(S(=O)(=O)NC3CC3)ccc21` to `N#Cc1ccsc1NC(=O)CN1CCN(S(=O)(=O)c2cc(Cl)ccc2Cl)CC1`, the inhibition falls from 13.5% to 1.72%.

Compared with `CCC1(CC)NC(=O)N(CC(=O)OCC(=O)NC(=O)c2ccccc2)C1=O`, `CCCCN1C(=O)/C(=C(/C#N)C(N)=O)c2ccccc21` is higher in inhibition: -0.8% for the first, 1.92% for the second.

Going from `COC(=O)CNc1nc(Cl)nc(N2CCC(C)CC2)n1` to `CCC(C)CN1CCC(CO)(Cc2ccccc2Cl)CC1` (centres undefined), the inhibition falls from -3.6% to -5.42%.

Compared with `Cc1cc(Nc2ccc(N3CCOCC3)cc2)c2cccc(C)c2n1`, `O=C(N/N=C/c1ccc([N+](=O)[O-])o1)c1cccc(S(=O)(=O)N2CCOCC2)c1` is lower in inhibition: 4.03% for the first, -1.08% for the second.

First: CC(C)Sc1nnc([C@H](Cc2ccccc2)NC(=O)OC(C)(C)C)o1
Second: CC(C)(C)c1cnnn1-c1ccc([N+](=O)[O-])cc1
The inhibition of the first is lower: -6.35% for the first, 4.98% for the second.

Compared with `Nc1ccccc1Sc1ccc(C(F)(F)F)cc1[N+](=O)[O-]`, `Brc1ccc(-c2csc(N/N=C/c3cccnc3)n2)cc1` is higher in inhibition: -3.21% for the first, 0.38% for the second.

Compound `CC(=O)Nc1ccc(CC#N)cc1` has an inhibition of 3.27%.

`C=CCn1c(=S)[nH]c2scc(-c3ccco3)c2c1=O` was tested, and the inhibition was 15.2% (active).
With `COc1ccc(-c2[nH]ncc2/C=N/NC(=O)c2cc(Br)ccc2O)c(OC)c1` the inhibition was 19.8% (active).
In the case of `NC(=O)c1ccc(NC(=O)COC(=O)c2c3c(nc4ccccc24)/C(=C\c2ccc4c(c2)OCO4)CCC3)cc1`, the inhibition was 21.3% (active).
For `COc1ccc(Cl)cc1C(=O)NNC(=O)c1nc2nc(C)cc(C)n2n1`, the inhibition was 23.2% (active).
With `CC(C(=O)O)n1cnc2sc3c(c2c1=O)CCCC3` (centres undefined) the inhibition was 19.5% (active).
For `Oc1c(Cl)cc(Cl)c(Cl)c1Cc1c(O)c(Cl)cc(Cl)c1Cl`, the inhibition was 31.6% (active).
In the case of `[O-][n+]1onc2c1CCc1[nH]c(-c3ccccc3)nc1-2`, the inhibition was 37.3% (active).
For `Clc1ccc(C2=CSC3=Nc4cccc5cccc(c45)N23)cc1`, the inhibition was 33% (active).
For `COc1ccccc1C1C(C#N)=C(N)Oc2c1c(-c1ccccc1)nn2-c1ccccc1` (centres undefined), the inhibition was 27.6% (active).
`COc1ccc2c(c1)C(=C(C#N)C#N)C(=O)N2CCc1ccccc1` was tested, and the inhibition was 20.6% (active).
`O=[N+]([O-])c1cc(Cl)cc(/C=N/NC(=S)Nc2cc(S(=O)(=O)N3CCOCC3)ccc2Cl)c1O` was tested, and the inhibition was 14.6% (active).
For `CC(C)CNC(=O)/C=C/C(=O)O`, the inhibition was 1.63% and 0.6%.
